Common to all, as to assay: DAPPL (digital affinity profiling via proximity ligation, sequencing); 10 mM Tris-HCl pH 7.5, 50 mM NaCl, 1 mM DTT, 4% glycerol, room temperature, 30 min; GST-TFs on glutathione beads, 16-mer random dsDNA library, 0.1% formaldehyde crosslink after washing; high values mean tight binding
One assay deals with T1, FEV (Homo sapiens, UniProt Q99581 1-238).
T1 sequence: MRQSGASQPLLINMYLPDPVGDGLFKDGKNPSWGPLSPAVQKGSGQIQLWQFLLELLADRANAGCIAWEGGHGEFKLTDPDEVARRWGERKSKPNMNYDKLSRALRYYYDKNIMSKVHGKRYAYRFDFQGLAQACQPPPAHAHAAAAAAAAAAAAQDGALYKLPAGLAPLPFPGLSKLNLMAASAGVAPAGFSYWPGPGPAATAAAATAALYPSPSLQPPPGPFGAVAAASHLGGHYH
To be noted: protein: recombinant; tags: N-terminal GST; dsDNA, one strand shown. Summed up: (§1)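 Pools were built from human transcription factors expressed in yeast as GST fusions, captured on glutathione beads and DNA-barcoded, along with a tag-only sample. Incubation with 200 nmole of a 16-mer random double-stranded DNA library lasted 30 min at room temperature in Tris/NaCl/DTT/glycerol buffer, and was followed by washing, 0.1% formaldehyde crosslinking, proximity ligation, PCR amplification and Illumina NextSeq500 sequencing. Binding signal is the quotient of each hexamer's read frequency for a factor and its frequency for the tag-only sample.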

The next assay addresses ETV5 (Homo sapiens, UniProt P41161 1-510). To be noted: protein: recombinant; tags: N-terminal GST; dsDNA, one strand shown. Summed up: as §1
The target of the next assay is HSF1 (Homo sapiens, UniProt Q00613 1-529). To be noted: protein: recombinant; tags: N-terminal GST; chain copies: 3; dsDNA, one strand shown. Summed up:
as §1

Another assay addresses T2, SPIC (Homo sapiens, UniProt Q8N5J4 1-248).
T2 sequence: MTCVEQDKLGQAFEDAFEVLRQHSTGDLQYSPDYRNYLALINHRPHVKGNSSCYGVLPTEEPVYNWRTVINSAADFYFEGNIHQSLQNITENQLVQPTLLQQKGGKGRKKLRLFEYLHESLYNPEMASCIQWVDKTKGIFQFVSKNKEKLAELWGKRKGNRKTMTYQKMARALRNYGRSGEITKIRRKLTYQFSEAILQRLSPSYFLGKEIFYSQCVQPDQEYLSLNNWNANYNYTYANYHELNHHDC
To be noted: protein: recombinant; tags: N-terminal GST; dsDNA, one strand shown. Put shortly:
as §1

The next assay deals with ELF4 (Homo sapiens, UniProt Q99607 1-663). To be noted: protein: recombinant; tags: N-terminal GST; dsDNA, one strand shown. Summed up:
as §1

A further assay addresses T3, ELK4 (Homo sapiens, UniProt P28324-2 1-405).
T3 sequence: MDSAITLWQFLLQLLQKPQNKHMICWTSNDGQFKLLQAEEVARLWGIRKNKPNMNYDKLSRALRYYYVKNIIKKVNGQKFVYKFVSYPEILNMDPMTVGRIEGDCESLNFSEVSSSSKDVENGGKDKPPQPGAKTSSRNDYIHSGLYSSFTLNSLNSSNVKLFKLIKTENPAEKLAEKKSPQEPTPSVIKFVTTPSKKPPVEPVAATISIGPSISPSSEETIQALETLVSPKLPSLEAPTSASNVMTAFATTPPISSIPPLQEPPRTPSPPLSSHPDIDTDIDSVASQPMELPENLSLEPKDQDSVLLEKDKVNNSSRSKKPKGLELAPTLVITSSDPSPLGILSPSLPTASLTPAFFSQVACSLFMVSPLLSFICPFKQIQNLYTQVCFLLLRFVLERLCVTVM
To be noted: protein: recombinant; tags: N-terminal GST; dsDNA, one strand shown. Summed up:
as §1

In the next assay the target is T4, ETV2 (Homo sapiens, UniProt O00321 1-342).
T4 sequence: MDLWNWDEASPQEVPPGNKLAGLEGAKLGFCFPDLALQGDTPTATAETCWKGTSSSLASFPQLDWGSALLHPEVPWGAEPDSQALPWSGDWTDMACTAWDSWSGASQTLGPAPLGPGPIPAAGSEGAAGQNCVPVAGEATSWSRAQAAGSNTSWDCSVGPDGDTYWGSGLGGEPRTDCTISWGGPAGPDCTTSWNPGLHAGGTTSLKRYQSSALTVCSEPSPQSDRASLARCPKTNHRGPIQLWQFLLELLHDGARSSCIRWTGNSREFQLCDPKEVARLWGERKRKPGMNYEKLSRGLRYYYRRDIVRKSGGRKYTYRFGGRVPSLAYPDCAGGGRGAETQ
To be noted: protein: recombinant; tags: N-terminal GST; dsDNA, one strand shown. Summed up:
as §1

The target of a further assay is T5, ELF3 (Homo sapiens, UniProt P78545 1-371).
T5 sequence: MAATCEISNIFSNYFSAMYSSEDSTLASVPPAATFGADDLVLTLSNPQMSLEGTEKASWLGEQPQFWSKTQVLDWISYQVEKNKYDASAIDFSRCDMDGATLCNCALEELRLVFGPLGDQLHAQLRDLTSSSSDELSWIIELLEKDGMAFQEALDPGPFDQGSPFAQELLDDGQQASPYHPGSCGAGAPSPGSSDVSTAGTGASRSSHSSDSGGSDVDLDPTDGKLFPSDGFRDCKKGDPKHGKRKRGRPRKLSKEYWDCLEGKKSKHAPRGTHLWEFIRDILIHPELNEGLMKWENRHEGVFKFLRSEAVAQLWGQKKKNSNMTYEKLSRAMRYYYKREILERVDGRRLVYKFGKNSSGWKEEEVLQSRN
To be noted: protein: recombinant; tags: N-terminal GST; dsDNA, one strand shown. Summed up: as §1

A further assay deals with CRX (Homo sapiens, UniProt O43186 1-299). To be noted: protein: recombinant; tags: N-terminal GST; dsDNA, one strand shown. Put shortly: as §1
CRX, sequence (O43186 whole entry): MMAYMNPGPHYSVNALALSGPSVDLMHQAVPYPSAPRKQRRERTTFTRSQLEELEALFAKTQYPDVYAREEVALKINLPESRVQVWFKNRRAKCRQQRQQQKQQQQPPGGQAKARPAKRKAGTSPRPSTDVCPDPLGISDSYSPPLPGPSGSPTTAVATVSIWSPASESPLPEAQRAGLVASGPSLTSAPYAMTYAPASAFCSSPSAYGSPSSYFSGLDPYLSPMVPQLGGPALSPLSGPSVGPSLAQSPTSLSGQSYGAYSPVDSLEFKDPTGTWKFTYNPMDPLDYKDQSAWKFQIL
For a further assay, the target named is ETV1 (Homo sapiens, UniProt P50549 1-477). To be noted: protein: recombinant; tags: N-terminal GST; dsDNA, one strand shown. Summed up: as §1
ETV1, sequence (P50549 whole entry): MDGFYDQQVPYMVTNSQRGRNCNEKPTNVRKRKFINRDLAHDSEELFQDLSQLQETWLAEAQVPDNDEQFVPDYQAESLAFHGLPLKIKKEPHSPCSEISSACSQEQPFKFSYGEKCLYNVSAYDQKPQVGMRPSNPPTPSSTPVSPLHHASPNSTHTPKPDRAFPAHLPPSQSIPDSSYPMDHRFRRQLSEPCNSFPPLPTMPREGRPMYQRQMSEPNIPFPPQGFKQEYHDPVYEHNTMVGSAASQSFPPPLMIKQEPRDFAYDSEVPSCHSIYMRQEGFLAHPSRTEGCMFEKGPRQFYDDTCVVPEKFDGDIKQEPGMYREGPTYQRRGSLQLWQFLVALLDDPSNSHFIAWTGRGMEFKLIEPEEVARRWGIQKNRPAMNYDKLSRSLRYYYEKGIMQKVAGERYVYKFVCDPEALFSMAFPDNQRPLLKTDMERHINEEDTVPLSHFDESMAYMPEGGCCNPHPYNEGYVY
The target in a further assay is T6, ERF (Homo sapiens, UniProt P50548 1-548).
T6 sequence: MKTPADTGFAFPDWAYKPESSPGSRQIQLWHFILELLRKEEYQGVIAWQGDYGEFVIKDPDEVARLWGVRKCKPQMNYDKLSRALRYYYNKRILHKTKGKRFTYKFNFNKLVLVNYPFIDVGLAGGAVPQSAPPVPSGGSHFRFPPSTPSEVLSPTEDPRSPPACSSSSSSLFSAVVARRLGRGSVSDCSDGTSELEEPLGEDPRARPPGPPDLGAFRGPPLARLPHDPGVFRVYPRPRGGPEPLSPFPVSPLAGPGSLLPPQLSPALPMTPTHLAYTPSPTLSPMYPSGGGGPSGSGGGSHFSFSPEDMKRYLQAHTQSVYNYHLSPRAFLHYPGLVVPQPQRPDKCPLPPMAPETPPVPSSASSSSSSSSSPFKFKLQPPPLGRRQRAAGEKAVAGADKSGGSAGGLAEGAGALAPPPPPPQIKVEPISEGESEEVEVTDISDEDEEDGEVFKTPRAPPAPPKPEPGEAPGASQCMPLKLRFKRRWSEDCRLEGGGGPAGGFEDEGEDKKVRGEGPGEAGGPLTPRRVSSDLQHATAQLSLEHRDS
To be noted: protein: recombinant; tags: N-terminal GST; dsDNA, one strand shown. Put shortly:
as §1

The target of the next assay is T7, ETV3L (Homo sapiens, UniProt Q6ZN32 1-361).
T7 sequence: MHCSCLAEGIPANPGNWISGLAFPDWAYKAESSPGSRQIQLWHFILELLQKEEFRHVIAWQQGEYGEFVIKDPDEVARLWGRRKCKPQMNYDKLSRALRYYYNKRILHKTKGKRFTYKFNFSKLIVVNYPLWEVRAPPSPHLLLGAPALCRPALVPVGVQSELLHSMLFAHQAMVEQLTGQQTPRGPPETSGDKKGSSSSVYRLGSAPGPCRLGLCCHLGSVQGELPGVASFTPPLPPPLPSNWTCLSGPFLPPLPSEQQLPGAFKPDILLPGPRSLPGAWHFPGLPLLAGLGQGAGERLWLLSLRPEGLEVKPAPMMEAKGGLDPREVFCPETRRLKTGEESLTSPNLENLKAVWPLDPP
To be noted: protein: recombinant; tags: N-terminal GST; dsDNA, one strand shown. Put shortly: as §1

The target of the next assay is T8, ETS2 (Homo sapiens, UniProt P15036 1-469).
T8 sequence: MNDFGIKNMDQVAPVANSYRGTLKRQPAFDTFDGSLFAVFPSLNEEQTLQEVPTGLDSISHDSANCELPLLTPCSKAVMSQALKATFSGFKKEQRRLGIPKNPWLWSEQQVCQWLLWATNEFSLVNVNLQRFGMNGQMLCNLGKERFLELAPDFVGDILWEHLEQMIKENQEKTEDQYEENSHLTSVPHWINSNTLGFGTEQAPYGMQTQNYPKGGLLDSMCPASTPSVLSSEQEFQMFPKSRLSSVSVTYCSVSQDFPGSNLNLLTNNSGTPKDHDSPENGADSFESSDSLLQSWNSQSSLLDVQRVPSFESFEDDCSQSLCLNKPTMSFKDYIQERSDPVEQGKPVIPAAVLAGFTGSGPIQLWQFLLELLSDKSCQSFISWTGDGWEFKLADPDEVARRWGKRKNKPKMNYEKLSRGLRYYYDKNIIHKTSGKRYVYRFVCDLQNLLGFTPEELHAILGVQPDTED
To be noted: protein: recombinant; tags: N-terminal GST; dsDNA, one strand shown. Put shortly:
as §1

For a further assay, the target named is T9, SPDEF (Homo sapiens, UniProt O95238 1-335).
T9 sequence: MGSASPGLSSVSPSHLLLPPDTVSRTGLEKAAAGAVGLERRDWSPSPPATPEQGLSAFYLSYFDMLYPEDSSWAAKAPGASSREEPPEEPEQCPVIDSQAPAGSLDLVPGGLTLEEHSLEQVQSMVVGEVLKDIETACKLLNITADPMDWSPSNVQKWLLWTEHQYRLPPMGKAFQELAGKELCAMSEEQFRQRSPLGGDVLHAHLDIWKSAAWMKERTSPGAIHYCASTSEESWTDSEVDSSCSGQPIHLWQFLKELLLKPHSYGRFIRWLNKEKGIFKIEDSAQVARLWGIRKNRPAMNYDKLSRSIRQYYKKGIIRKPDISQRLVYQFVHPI
To be noted: protein: recombinant; tags: N-terminal GST; dsDNA, one strand shown. Put shortly: as §1

A further assay has as its target T10, ETV7 (Homo sapiens, UniProt Q9Y603 1-341).
T10 sequence: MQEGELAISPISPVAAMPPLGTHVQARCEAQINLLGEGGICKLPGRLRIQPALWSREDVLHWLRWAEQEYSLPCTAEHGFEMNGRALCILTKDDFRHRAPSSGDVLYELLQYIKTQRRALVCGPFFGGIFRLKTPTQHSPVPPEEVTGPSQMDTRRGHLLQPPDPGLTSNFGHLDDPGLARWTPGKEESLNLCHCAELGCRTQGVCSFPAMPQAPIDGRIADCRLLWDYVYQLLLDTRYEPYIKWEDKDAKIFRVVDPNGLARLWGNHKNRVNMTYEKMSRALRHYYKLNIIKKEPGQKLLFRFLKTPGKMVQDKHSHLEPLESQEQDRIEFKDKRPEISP
To be noted: protein: recombinant; tags: N-terminal GST; dsDNA, one strand shown. Put shortly:
as §1

Another assay deals with T11, ELF5 (Homo sapiens, UniProt Q9UKW6-2 1-255).
T11 sequence: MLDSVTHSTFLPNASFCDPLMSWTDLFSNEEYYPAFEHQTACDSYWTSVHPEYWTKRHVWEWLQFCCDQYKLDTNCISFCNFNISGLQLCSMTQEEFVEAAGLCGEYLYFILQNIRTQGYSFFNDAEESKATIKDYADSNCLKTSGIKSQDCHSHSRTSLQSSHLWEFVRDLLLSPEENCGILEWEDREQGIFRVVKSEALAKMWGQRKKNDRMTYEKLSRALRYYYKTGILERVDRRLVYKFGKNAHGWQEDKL
To be noted: protein: recombinant; tags: N-terminal GST; dsDNA, one strand shown. Summed up:
as §1

In a further assay the target is T12, ETV3 (Homo sapiens, UniProt P41162-2 1-143).
T12 sequence: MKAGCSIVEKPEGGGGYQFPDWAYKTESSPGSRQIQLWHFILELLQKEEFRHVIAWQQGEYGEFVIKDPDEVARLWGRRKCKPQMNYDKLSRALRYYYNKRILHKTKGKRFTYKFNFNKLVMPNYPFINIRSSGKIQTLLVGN
To be noted: protein: recombinant; tags: N-terminal GST; dsDNA, one strand shown. Summed up: as §1

Another assay concerns the target ETV6 (Homo sapiens, UniProt P41212 1-452). To be noted: protein: recombinant; tags: N-terminal GST; dsDNA, one strand shown. Put shortly:
as §1

ELF4, sequence (Q99607 whole entry): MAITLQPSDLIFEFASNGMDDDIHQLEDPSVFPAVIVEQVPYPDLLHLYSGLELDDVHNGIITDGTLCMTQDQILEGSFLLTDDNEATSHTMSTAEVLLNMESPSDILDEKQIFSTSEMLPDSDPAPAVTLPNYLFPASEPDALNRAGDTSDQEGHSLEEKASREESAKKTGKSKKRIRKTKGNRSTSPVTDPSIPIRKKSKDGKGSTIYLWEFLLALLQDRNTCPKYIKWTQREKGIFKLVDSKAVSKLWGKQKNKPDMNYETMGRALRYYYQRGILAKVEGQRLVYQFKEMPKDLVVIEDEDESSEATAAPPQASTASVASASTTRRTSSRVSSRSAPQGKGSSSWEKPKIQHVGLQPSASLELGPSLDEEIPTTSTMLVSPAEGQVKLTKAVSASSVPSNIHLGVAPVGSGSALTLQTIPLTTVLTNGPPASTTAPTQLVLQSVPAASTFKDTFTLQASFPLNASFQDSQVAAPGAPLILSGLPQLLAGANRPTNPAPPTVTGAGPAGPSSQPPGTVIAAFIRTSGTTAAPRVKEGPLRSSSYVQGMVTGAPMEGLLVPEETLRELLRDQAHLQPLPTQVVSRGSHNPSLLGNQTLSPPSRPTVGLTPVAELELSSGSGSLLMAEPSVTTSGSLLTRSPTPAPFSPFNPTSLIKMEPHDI
ETV5, sequence (P41161 whole entry): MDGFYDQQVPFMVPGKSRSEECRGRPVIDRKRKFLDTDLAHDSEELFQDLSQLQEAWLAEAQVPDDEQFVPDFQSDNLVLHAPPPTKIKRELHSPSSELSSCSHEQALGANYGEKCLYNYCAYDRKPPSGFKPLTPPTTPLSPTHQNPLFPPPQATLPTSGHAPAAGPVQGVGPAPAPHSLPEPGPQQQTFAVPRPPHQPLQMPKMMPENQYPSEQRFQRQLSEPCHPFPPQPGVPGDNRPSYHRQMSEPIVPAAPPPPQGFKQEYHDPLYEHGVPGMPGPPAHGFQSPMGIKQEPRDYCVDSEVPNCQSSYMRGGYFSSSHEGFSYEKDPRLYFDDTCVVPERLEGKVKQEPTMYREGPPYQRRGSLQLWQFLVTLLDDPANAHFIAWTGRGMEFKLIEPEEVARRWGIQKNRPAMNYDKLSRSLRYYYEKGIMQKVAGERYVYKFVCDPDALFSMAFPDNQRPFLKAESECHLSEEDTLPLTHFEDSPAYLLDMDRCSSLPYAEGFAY
HSF1, sequence (Q00613 whole entry): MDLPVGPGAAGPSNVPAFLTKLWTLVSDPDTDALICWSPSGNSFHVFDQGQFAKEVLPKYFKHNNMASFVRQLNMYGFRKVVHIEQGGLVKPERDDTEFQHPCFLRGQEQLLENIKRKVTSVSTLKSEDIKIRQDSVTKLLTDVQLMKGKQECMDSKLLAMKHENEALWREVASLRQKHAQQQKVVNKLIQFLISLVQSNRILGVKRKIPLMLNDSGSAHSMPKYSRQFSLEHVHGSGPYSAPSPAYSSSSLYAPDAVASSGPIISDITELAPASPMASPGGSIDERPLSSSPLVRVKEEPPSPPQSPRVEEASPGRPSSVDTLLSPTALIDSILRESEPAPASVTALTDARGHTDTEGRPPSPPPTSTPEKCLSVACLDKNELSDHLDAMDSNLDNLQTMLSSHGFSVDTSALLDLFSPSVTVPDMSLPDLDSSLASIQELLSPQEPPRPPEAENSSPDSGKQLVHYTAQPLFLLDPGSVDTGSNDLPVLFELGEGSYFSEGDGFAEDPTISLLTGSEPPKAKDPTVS
ETV6, sequence (P41212 whole entry): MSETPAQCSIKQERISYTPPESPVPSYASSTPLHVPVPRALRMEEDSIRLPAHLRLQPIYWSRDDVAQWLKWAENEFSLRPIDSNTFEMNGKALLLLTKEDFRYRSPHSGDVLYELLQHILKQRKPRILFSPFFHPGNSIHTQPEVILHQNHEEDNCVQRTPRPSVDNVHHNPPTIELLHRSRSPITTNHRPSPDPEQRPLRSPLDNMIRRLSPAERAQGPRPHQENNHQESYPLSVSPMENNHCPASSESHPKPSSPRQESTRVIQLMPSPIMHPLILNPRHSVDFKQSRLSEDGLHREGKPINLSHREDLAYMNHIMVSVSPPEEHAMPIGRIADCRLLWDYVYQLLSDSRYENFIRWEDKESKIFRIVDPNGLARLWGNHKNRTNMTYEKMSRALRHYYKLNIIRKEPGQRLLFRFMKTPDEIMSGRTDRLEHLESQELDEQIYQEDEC

For ACATAT, the binding signal was 1.29 fold enrichment (6-mer frequency, TF over GST control) with FEV; 1.32 fold enrichment (6-mer frequency, TF over GST control) in the assay with ETV5; 1.04 fold enrichment (6-mer frequency, TF over GST control) with HSF1; 1.36 fold enrichment (6-mer frequency, TF over GST control) in the assay with SPIC; 1.3 fold enrichment (6-mer frequency, TF over GST control) in the assay with ELF4; 1.22 fold enrichment (6-mer frequency, TF over GST control) with ELK4. The binding signal with ETV2 is 1.28 fold enrichment (6-mer frequency, TF over GST control); with ELF3, 1.25 fold enrichment (6-mer frequency, TF over GST control); with CRX, 1.12 fold enrichment (6-mer frequency, TF over GST control); in the assay with ETV1 it was 1.26 fold enrichment (6-mer frequency, TF over GST control); with ERF, 1.34 fold enrichment (6-mer frequency, TF over GST control); in the assay with ETV3L, 1.29 fold enrichment (6-mer frequency, TF over GST control). For the same sequence, the binding signal in the assay with ETS2 was 1.27 fold enrichment (6-mer frequency, TF over GST control); in the assay with SPDEF, 1.38 fold enrichment (6-mer frequency, TF over GST control); in the assay with ETV7, 1.37 fold enrichment (6-mer frequency, TF over GST control); with ELF5, 1.2 fold enrichment (6-mer frequency, TF over GST control); with ETV3 it was 1.28 fold enrichment (6-mer frequency, TF over GST control); in the assay with ETV6, 1.21 fold enrichment (6-mer frequency, TF over GST control).

The values above are taken from PMC7862700, “An all-to-all approach to the identification of sequence-specific readers for epigenetic DNA modifications on cytosine”.
